D1 antagonist: blocks dopamine activation of the human D1 receptor; HEK293 TREx D1 cells, calcium flux, dopamine EC80; stronger effect = lower value; 360,000 tested, 3.2% active; activity change, negative = inhibition, % at 10 µM; in the data active = activity change below about -30%; note: % is set by controls: 0 for no effect and ±100 for the full control effect
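Compound effects on dopamine-evoked calcium signalling were measured in tetracycline-induced HEK293 Trex D1 cells. Dopamine at EC80 followed a 180 s compound pre-read, and fluorescence was tracked kinetically for 180 s more.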
D1 ag: human D1 receptor agonism | P21728 | HEK293 T-REx D1 cells, calcium flux, agonist mode | activation, % at 2 µM | 360,000 tested, 1% active | AID 504660; note: 0% is about no effect
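Tetracycline-induced HEK293 TREx D1 cells, force-coupled to calcium signalling, were dye-loaded with a no-wash calcium kit. Compound was pin-added after a 10 s baseline. Fluorescence was read kinetically at 1 cycle/s for 180 s, with calcium rises flagged as agonism.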
TRHR ag: agonists of human TRH receptor | TRHR cells, calcium flux fluo-8, FDSS agonist mode | P34981 | activation, % at 2 µM | 360,000 tested, 0.18% active; note: 0% is about no effect
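Fluo-8-loaded TRHR cells; 10 s baseline, compound added, kinetic Ca2+ fluorescence read 1/s, agonist mode.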
D1 PAM: enhances dopamine response at the human D1 receptor; 360,000 tested, 0.036% active; HEK293 TREx D1 cells, calcium flux, dopamine EC20 potentiation; potentiation, % at 10 µM; P21728; in the data active = potentiation above about 30%; note: 0% is about no effect
USP1-UAF1 inh: blocks the human USP1/UAF1 deubiquitinase complex; Potency, µM (series often up to 57.1 µM), inactives show at the highest dose activity change, negative = inhibition, hits mostly inhibitors; recombinant USP1/UAF1, Ub-Rhodamine cleavage fluorescence; AID 743255; 390,000 tested, 0.23% active; O94782; active = well fitted inhibition curve with a large enough effect; inconclusive = small, poorly fitted or top-dose-only effect; inactive = no such curve, though single readings can be large or run the other way; note: potency is the fitted concentration of half-maximal effect; % is set by controls: 0 for no effect and ±100 for the full control effect; nearly all actives have a fitted effect of over 60% in size
Target sequence (O94782 whole entry, looked up): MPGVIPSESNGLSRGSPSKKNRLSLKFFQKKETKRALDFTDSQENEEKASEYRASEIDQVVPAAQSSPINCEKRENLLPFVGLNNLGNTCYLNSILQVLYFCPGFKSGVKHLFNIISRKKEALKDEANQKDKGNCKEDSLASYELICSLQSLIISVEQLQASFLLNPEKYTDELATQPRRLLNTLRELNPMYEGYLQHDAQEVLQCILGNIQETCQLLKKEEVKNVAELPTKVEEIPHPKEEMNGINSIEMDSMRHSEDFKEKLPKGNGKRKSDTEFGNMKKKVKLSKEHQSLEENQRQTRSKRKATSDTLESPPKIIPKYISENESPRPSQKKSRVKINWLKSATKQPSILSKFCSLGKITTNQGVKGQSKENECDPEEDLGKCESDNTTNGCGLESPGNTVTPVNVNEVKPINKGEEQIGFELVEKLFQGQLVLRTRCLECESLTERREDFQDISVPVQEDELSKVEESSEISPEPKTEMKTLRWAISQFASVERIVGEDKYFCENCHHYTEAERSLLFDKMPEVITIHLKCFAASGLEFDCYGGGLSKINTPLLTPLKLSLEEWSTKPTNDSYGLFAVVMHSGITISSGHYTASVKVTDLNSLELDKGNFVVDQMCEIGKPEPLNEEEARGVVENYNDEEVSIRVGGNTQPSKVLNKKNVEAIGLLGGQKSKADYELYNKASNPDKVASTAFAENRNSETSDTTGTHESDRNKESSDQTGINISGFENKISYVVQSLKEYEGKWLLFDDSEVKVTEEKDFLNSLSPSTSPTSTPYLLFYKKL
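USP1/UAF1 complex at 1 nM was preincubated with compound for 15 min at room temperature, then Ub-Rho substrate (150nM final) was added. Fluorescence (480/540 nm) was read kinetically, 6 reads every 60 seconds.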
TRHR enhancer: TRH receptor (human) allosteric enhancement. enhancement, % at 2 µM. 360,000 tested, 0.66% active. TRHR cells, fluo-8 calcium fluorescence, EC20 TRH enhancement; in the data active = enhancement above about 30%; note: 0% is about no effect
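Enhancer read-out: after compound pinning and an initial kinetic agonist-mode read, an EC20 of TRH (10 nM final) was injected and fluo-8 calcium signal (Ex 480/Em 530) followed at 1 s/cycle for 100 cycles in TRHR-expressing cells.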
* marks the source's active call; other numbers are inactive results; ? = inconclusive; . = not tested or not shown; [ ] = another dose, or the depositor's remark. Compounds with a hit are over-represented: about 4.4% of the library has one in this group of screens. Cut-off read from the data, not from the text of the source, unless noted: active = activation above about 30%; inactive = the rest.

SMILES	D1 antagonist	D1 ag	TRHR ag	D1 PAM	USP1-UAF1 inh	TRHR enhancer
Cc1cc(Oc2nc3ccccn3c(=O)c2/C=C(\C#N)C(=O)NC2CCS(=O)(=O)C2)ccc1Cl (configuration not stated)	-30*	-1	1	-7	-8%	-4
CN(Cc1ccccc1)C(=O)c1ccc(NC(=O)Cc2cccc(NC(=O)C3CCN(C(=O)C4CCCCC4)CC3)c2)cc1	-5	1	1	2	-13%	0
CCCCNc1ccc2c3c(cccc13)C(=O)N(CCCC)C2=O	-71*	700*	286*	4	25µM*	-14
CCN(CC)c1ccc(/C=c2/sc3nnc(-c4ccccc4C)n3c2=O)cc1	-25	31*	7	-5	?	1
COc1ccccc1CNC(=O)CN1C(=O)CCc2cc(S(=O)(=O)N3CCCCC3)ccc21	-56*	-1	-1	1	-4%	-7
CC(C)CC(=O)Nc1cccc(C(C)O)c1 (configuration not stated)	-31*	2	0	-3	.	0
Cc1nc2c(c(C)nn2-c2ccccc2)c(C)c1CCC(=O)Nc1ccccc1	-18	2	2	-1	-17%[11.4 µM]	6
CCOC(=O)C1CCN(Cc2cn3c(-c4ccc(OC)cc4)nnc3s2)CC1	-6	0	0	1	-19%	-1
COc1ccccc1N1CCN(C(=O)C2CCN(S(=O)(=O)c3cccs3)CC2)CC1	-9	3	-2	5	6%	-7
CCn1cc(C(=O)O)c(=O)c2cc(S(=O)(=O)N(C)C)ccc21	-37*	4	0	0	-7%	-2
COc1cc(/C=C2\SC(=S)N(c3cccnc3)C2=O)ccc1O	-6	30	-1	-6	-8%	6
COc1ccccc1NC(=O)CSc1nc(-c2ccc(C(C)(C)C)cc2)c(C#N)c(=O)[nH]1	2	7	0	3	?	0
Cc1onc(-c2ccccc2)c1C(=O)NC(=S)NNC(=O)c1ccccc1O	3	143*	19	-1	-2%	8
C#CCOCCOCCOCCNc1nc(N2CCN(C(=O)CCCCCCCCCCNC(=O)Cn3cc(CCCCCN)nn3)CC2)nc(N2CCN(C(=O)CCCCCCCCCCNC(=O)[C@@H](CCC(=O)O)n3cc(CCCCCN)nn3)CC2)n1	0	39*	0	-9	-34%	3
CCCn1c(N)c(N(CCOC)C(=O)c2ccc(F)cc2)c(=O)[nH]c1=O	-19	3	1	4	-20%	-1
O=C(N/C=C\c1ccccc1)NCc1ccc(Cl)cc1	-31*	3	0	-2	-11%	0
CSc1ccccc1NC(=O)C1=CC(c2ccc(C)cc2)=NS(=O)(=O)N1C	-8	2	0	1	-20%	3
COC(=O)c1cc2occc2n1Cc1cccc(C)c1	-10	9	-3	-12	-6%	-1
CCc1ccc2oc(C(=O)Nc3cc(Cl)ccc3OC)cc(=O)c2c1	-48*	1	0	-1	-22%	7
CCC1CCCCN1C(=O)c1cc(COc2ccc3ncccc3c2)on1 (configuration not stated)	-42*	12	0	-4	-11%	-1
CN(CC(=O)Nc1cccc(F)c1)C(=O)c1ccc(-c2cccc(C(F)(F)F)c2)o1	6	4	0	0	-21%	9
CCc1ccc2occ(CC(=O)Nc3nnc(SC)s3)c2c1	5	3	0	0	-24%	1
COc1ccccc1COCC(O)CNCCc1ccc(C(F)(F)F)cc1 (configuration not stated)	-25	50*	1	-2	-23%	-5
CCOc1cc(C(=O)Nc2ccc(NC(=O)c3cc4ccccc4o3)c(OC)c2)cc(OCC)c1OCC	-2	0	-1	0	6%	0
COc1ccc(-n2c(Cc3cccn3C)nnc2SCC(=O)Nc2cccc(OC)c2)cc1	7	0	0	3	-10%	0
SMILES	D1 antagonist	D1 ag	TRHR ag	D1 PAM	USP1-UAF1 inh	TRHR enhancer
CCN1CCN(Cc2cccc(Oc3ccc(Cl)cc3)c2)CC1	-64*	19	0	-2	-3%	-9
CC(C)c1ccc[n+](-c2nc([O-])sc2C=O)c1	3	1	0	-5	-13%	-9
CCc1ccc(NC(=O)CCNS(=O)(=O)c2ccc3c(c2)CCCC(=O)N3)cc1	1	1	1	-6	-25%	15
CC1CCN(C(=O)C2CCN(S(=O)(=O)c3cccc4nonc34)CC2)CC1	20	3	0	-2	-1%	9
O=C(Nc1ccc(Cl)cc1)Nc1ccc(N2CCOCC2)cc1	-16	9	2	-4	-12%	5
COc1ccc(CN2CC(=O)N(c3ccc(Cl)cc3)C2=S)cc1OC	-5	4	1	-1	-17%	4
CCN(Cc1ccccc1)S(=O)(=O)c1ccc(F)c(C(=O)Nc2cc(C(F)(F)F)ccc2Cl)c1	-30*	19	2	-2	-16%	-4
CN(C)C=NC(=O)c1cc2c(n(-c3ccccc3)c1=O)CC(C)(C)CC2=O	7	2	2	1	-9%	4
Cc1cc(C)c2nc(N3CCCC(C(=O)NCc4cccc(Cl)c4)C3)sc2c1 (configuration not stated)	-4	0	0	-2	-21%	20
COc1ccc(OC)c(-c2cc(C(=O)Nc3sc4c(c3C#N)CCC(C)C4)c3ccccc3n2)c1 (configuration not stated)	-47*	3	0	-3	-13%	-7
O=C(O)CCNc1cc(N2CCN(C(=O)c3ccco3)CC2)c2noc3c2c1C(=O)c1ccccc1-3	-15	3	0	-7	14µM*	9
CCN(CC)Cc1c(O)ccc2c1O/C(=C\C=C\c1ccccc1)C2=O	8	49*	13	0	32µM*	1
CCOc1ccc(NC(=O)c2nn(C)c3c2COc2ccccc2-3)cc1	-19	4	0	-1	4%	-4
CC(C)(NC(=O)c1cc(Cl)c2ccccc2c1O)C(=O)O	-30*	0	0	0	-4%	7
COc1ccc(-c2nc(C)c(CCNC(=O)c3ccc(F)c(F)c3)s2)cc1	-8	1	-1	-3	-18%	-1
CCOC(=O)c1ccccc1NC(=O)CCc1c(C)nc2ncnn2c1C	3	4	0	-2	-13%	1
O=C(c1cccnc1)N1CCN(Cc2cccc(Br)c2)CC1	-2	3	0	3	34%	13
CCOC(=O)Cn1c(=O)oc2cc(S(=O)(=O)Nc3ccccc3F)ccc21	3	8	1	-3	-9%	9
COc1ccc(/C=C/C(=O)N2CCCc3ccccc32)cc1	-32*	8	-1	-7	-16%	-3
CC1=NN(c2ccccc2)C(=O)/C1=C\C=C1\N(C)c2ccccc2C1(C)C	-32*	44*	6	-3	-23%	-1

Bioassay records as filed in PubChem BioAssay.
